Out of some 310,000 compounds screened, about 14,000 (4.5%) showed an effect of 50% or more. The effect is printed as a negative number. The list comes from a sample in which strong results are over-represented; it also holds similar structures and randomly drawn compounds.
What follows are molecules tested against human ether-à-go-go-related gene (hERG) potassium channel (human, UniProt Q12809) (assay: primary screen, population patch clamp on CHO cells stably expressing hERG; higher = less effect of the substance).
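Also: peak tail current of the secondary pulse compared with the same well before compound.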

Sequence of human ether-à-go-go-related gene (hERG) potassium channel (Q12809 whole entry, looked up): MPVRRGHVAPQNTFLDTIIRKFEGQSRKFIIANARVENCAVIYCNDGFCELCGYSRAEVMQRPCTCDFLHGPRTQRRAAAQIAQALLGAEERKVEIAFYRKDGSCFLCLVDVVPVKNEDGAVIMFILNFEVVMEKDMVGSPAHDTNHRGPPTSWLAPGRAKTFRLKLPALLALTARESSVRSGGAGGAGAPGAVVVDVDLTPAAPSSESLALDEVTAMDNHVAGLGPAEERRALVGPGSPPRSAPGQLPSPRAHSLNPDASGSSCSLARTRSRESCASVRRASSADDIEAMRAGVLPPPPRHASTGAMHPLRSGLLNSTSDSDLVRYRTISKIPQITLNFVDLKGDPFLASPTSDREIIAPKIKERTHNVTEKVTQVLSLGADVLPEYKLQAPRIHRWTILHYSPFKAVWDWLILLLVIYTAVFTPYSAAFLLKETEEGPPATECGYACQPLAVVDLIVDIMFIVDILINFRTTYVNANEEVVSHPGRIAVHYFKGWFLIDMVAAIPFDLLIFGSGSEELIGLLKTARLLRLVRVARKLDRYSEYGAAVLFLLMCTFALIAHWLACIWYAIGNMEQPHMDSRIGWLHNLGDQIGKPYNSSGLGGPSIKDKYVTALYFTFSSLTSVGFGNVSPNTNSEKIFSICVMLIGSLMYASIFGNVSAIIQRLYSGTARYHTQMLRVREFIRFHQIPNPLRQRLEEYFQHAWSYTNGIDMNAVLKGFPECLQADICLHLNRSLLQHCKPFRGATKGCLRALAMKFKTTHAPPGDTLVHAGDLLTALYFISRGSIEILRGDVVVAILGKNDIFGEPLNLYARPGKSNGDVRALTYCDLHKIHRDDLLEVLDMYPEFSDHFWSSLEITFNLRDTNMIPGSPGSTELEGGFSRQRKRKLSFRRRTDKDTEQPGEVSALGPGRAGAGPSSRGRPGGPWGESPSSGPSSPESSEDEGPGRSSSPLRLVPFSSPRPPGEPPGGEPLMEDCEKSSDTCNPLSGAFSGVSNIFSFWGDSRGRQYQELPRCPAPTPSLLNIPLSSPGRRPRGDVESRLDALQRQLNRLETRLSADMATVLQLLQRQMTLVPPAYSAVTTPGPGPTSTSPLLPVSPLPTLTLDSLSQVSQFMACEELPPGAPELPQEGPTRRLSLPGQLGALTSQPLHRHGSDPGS

Question: Which “hERG current change (%, negative = inhibition) at 10uM” value does the source give for `Cc1[nH]c2ccccc2c1C(=O)/C=C/c1ccccc1` here?
Answer: 8.96%

Question: For `COc1ccc(C(=O)/C=C/NCc2ccc(F)cc2)cc1OC`, which “hERG current change (%, negative = inhibition) at 10uM” value is on record?
Answer: -65%

Question: `COc1cc(C(Nc2ccc3c(c2)OCO3)C(=O)NC2CCCCC2)cc(OC)c1OC` (stereo not shown) was tested. Which “hERG current change (%, negative = inhibition) at 10uM” value did it give?
Answer: -61.7%

Question: Which “hERG current change (%, negative = inhibition) at 10uM” value does the source give for `CC(C)(C)NC(=O)CSc1nc(O)cc(=O)n1-c1ccccc1F` here?
Answer: 6.39%

Question: `CC1CCCC(C)N1C(=O)CSc1nc2c(c(=O)n(C)c(=O)n2C)n1C` (stereo not shown) was tested. Which “hERG current change (%, negative = inhibition) at 10uM” value did it give?
Answer: 5.34%

Question: With `O=C(c1cc([N+](=O)[O-])cc([N+](=O)[O-])c1)N(Cc1nnc(-c2ccccc2Cl)o1)C1CC1` as the molecule, how does the “hERG current change (%, negative = inhibition) at 10uM” value read?
Answer: -36.8%

Question: Which “hERG current change (%, negative = inhibition) at 10uM” value does the source give for `O=C(COC(=O)c1ccc(S(=O)(=O)Nc2ccccc2)cc1)NCC1CCCO1` (stereo not shown) here?
Answer: 1.33%

Question: Which “hERG current change (%, negative = inhibition) at 10uM” value does the source give for `O=C(c1ccco1)N1CCN(C(=O)c2sccc2-c2ccccc2)CC1` here?
Answer: -8.12%

Question: How did the “hERG current change (%, negative = inhibition) at 10uM” value turn out when `COc1ccc(CN(Cc2cc3ccc(C)cc3[nH]c2=O)Cc2nnnn2C2CCCC2)cc1` was run?
Answer: -21.4%

Question: `COc1ccc(S(=O)(=O)N(CC(=O)NCCCN(C)C)c2ccc(C)cc2)cc1OC` was tested. Which “hERG current change (%, negative = inhibition) at 10uM” value did it give?
Answer: -56.6%

Question: How did the “hERG current change (%, negative = inhibition) at 10uM” value turn out when `CCn1c(SCC(=O)N/N=C/C=C\c2ccccc2[N+](=O)[O-])nc2ccccc21` was run?
Answer: -63.8%

Question: `CCN(CC)CCCn1c2c(c(SCC(=O)Nc3nccs3)nc1=O)CCC2` was tested. Which “hERG current change (%, negative = inhibition) at 10uM” value did it give?
Answer: -32%

Question: Which “hERG current change (%, negative = inhibition) at 10uM” value does the source give for `CN1CCc2nc(SC(C(=O)O)c3ccccc3)c(C#N)c(-c3cccs3)c2C1` (stereo not shown) here?
Answer: 19.4%

Question: For `COC(=O)CSc1nnc(-c2ccc(NS(=O)(=O)c3ccccc3)cc2)o1`, which “hERG current change (%, negative = inhibition) at 10uM” value is on record?
Answer: 9.9%

Question: With `CCCN(CCC)C(=O)C1CCN(c2ccc(S(=O)(=O)N3CCOCC3)cc2[N+](=O)[O-])CC1` as the molecule, how does the “hERG current change (%, negative = inhibition) at 10uM” value read?
Answer: -22.4%

Question: For `O=C(/C=C/c1ccc(F)cc1)Nc1ccc(S(=O)(=O)N2CCOCC2)cc1`, which “hERG current change (%, negative = inhibition) at 10uM” value is on record?
Answer: 9%

Question: With `CCNC(=O)c1ccc(N(C)S(=O)(=O)c2cccs2)cc1` as the molecule, how does the “hERG current change (%, negative = inhibition) at 10uM” value read?
Answer: 26.5%

Question: Which “hERG current change (%, negative = inhibition) at 10uM” value does the source give for `O=C(NNc1ccccn1)C(=O)NNS(=O)(=O)c1ccc(F)cc1` here?
Answer: 12.5%

Question: Which “hERG current change (%, negative = inhibition) at 10uM” value does the source give for `CCN(CC(=O)NCc1ccc(F)cc1)C(=O)C1CCN(C(=O)Nc2ccccc2)CC1` here?
Answer: -7.79%

Question: Which “hERG current change (%, negative = inhibition) at 10uM” value does the source give for `COc1cc2c(cc1OC)C(c1cccs1)N(C(=O)c1cccnc1)CC2` (stereo not shown) here?
Answer: -54.9%

Question: `Cc1ccc(C(=O)C2CCN(CC(=O)NCc3ccc(F)cc3)CC2)cc1` was tested. Which “hERG current change (%, negative = inhibition) at 10uM” value did it give?
Answer: -53.3%

Question: Which “hERG current change (%, negative = inhibition) at 10uM” value does the source give for `Cc1cccc(CCN2C(N(C)C)=NC[C@@H]2CC(C)C)c1` here?
Answer: -18.1%

Question: With `Cl.O=C1c2cccc3cccc(c23)C(=O)N1CCN1CCN(CC(O)COCc2ccc(Cl)cc2)CC1` (stereo not shown) as the molecule, how does the “hERG current change (%, negative = inhibition) at 10uM” value read?
Answer: -72.5%

Question: `O=C(c1ccccc1Oc1ccc(C(F)(F)F)cc1[N+](=O)[O-])N1CCOCC1` was tested. Which “hERG current change (%, negative = inhibition) at 10uM” value did it give?
Answer: 1.22%

Question: With `CC(=O)c1cnc(N(C)C)s1` as the molecule, how does the “hERG current change (%, negative = inhibition) at 10uM” value read?
Answer: 10%

Question: For `CCN(CC(=O)NCc1ccc(F)cc1)C(=O)c1ccc(COc2ccccc2)cc1`, which “hERG current change (%, negative = inhibition) at 10uM” value is on record?
Answer: -47.9%

Question: How did the “hERG current change (%, negative = inhibition) at 10uM” value turn out when `CCOP(=S)(OCC)C(O)CCCCCn1c(=O)c(F)cn(C2CCCO2)c1=O` (stereo not shown) was run?
Answer: -2.13%

Question: `COc1ccc(OC)c(NC(=O)COC(=O)C2CCN(C(=O)c3ccc(Cl)cc3)CC2)c1` was tested. Which “hERG current change (%, negative = inhibition) at 10uM” value did it give?
Answer: -71.1%

Question: With `CCN1CCN(C(=O)/C=C/c2ccc(C(C)C)cc2)CC1` as the molecule, how does the “hERG current change (%, negative = inhibition) at 10uM” value read?
Answer: -35.2%

Question: Which “hERG current change (%, negative = inhibition) at 10uM” value does the source give for `COc1ccccc1CNC(=O)c1ccc(OC(F)F)c(OC)c1` here?
Answer: -32.1%

Question: For `O=C(NCC(c1ccco1)N1CCc2ccccc2C1)c1ccc(Cl)cc1` (stereo not shown), which “hERG current change (%, negative = inhibition) at 10uM” value is on record?
Answer: -47.8%

Question: Which “hERG current change (%, negative = inhibition) at 10uM” value does the source give for `COc1cccc(CNC(=O)CCC2CCCN(C3CCOCC3)C2)c1` (stereo not shown) here?
Answer: -0.768%

Question: For `COC(=O)c1ccc(CN2CCC(n3nccc3NC(=O)C3CCCC3)CC2)cc1`, which “hERG current change (%, negative = inhibition) at 10uM” value is on record?
Answer: -67.7%

Question: `Cc1ccc(CN2CCN(Cc3cn(C)nc3-c3ccccc3)CC2CCO)o1` (stereo not shown) was tested. Which “hERG current change (%, negative = inhibition) at 10uM” value did it give?
Answer: 1.84%

Question: How did the “hERG current change (%, negative = inhibition) at 10uM” value turn out when `CCOc1ccc(N2C(=O)CN=C2Nc2ccccc2F)cc1` was run?
Answer: 5.08%

Question: With `CN(C)CCCCCCCCCCC(=O)/C=N/O.Cl` as the molecule, how does the “hERG current change (%, negative = inhibition) at 10uM” value read?
Answer: -9.03%

Question: For `O=C(CCc1nnc(CCCCc2ccccc2)o1)N1CCCCC1CCO` (stereo not shown), which “hERG current change (%, negative = inhibition) at 10uM” value is on record?
Answer: -1.73%

Question: How did the “hERG current change (%, negative = inhibition) at 10uM” value turn out when `Fc1ccc2nc(Nc3nc4c(s3)CCCC4)sc2c1` was run?
Answer: 3.62%

Question: How did the “hERG current change (%, negative = inhibition) at 10uM” value turn out when `COc1ccc(/C=N/NC(=O)CN2CCCC2)cc1` was run?
Answer: -14.8%

Question: Which “hERG current change (%, negative = inhibition) at 10uM” value does the source give for `COc1ccc(CNC(=O)Nc2ccc3c(c2)N(C)C(=O)CS3)cc1` here?
Answer: -0.138%

Question: How did the “hERG current change (%, negative = inhibition) at 10uM” value turn out when `Cc1ccc(C(=O)NCC2CCCO2)o1` (stereo not shown) was run?
Answer: 7.49%

Question: How did the “hERG current change (%, negative = inhibition) at 10uM” value turn out when `Clc1ncc(CN2CCN(Cc3ccccc3)CC2)s1` was run?
Answer: -4.52%

Question: How did the “hERG current change (%, negative = inhibition) at 10uM” value turn out when `CCOC(=O)N1CCN(C(=O)c2cc3c(s2)-c2ccc(Cl)cc2S(=O)(=O)C3)CC1` was run?
Answer: -66.5%

Question: For `COc1ccc(C(CNC(=O)c2ccc(C)c(S(=O)(=O)Nc3ccccc3OC)c2)N2CCCC2)cc1` (stereo not shown), which “hERG current change (%, negative = inhibition) at 10uM” value is on record?
Answer: -66.2%

Question: `Cn1c(=O)c2c(nc(N/N=C/c3ccncc3)n2Cc2ccccc2)n(C)c1=O` was tested. Which “hERG current change (%, negative = inhibition) at 10uM” value did it give?
Answer: -28.8%

Question: `O=C(NCCN1CCOCC1)c1cc2sccc2n1Cc1ccc(F)cc1` was tested. Which “hERG current change (%, negative = inhibition) at 10uM” value did it give?
Answer: -47%

Question: With `COc1ccc(CNc2ncc(-c3ccc(Cl)cc3)n2C)c(OC)c1OC.O=C(O)C(=O)O` as the molecule, how does the “hERG current change (%, negative = inhibition) at 10uM” value read?
Answer: -47%

Question: For `COc1cc(NC(=O)c2cc3ccccc3cc2OC)ccc1NC(=O)c1cccs1`, which “hERG current change (%, negative = inhibition) at 10uM” value is on record?
Answer: 9.15%

Question: How did the “hERG current change (%, negative = inhibition) at 10uM” value turn out when `COc1cccc(C(=O)NCc2ccc3c(c2)cc(C)n3C)c1` was run?
Answer: 17%

Question: With `COc1ccc(C(=O)/C=C/Nc2ccc(S(=O)(=O)Nc3cc(OC)nc(OC)n3)cc2)c(OC)c1` as the molecule, how does the “hERG current change (%, negative = inhibition) at 10uM” value read?
Answer: 19.4%

Question: Which “hERG current change (%, negative = inhibition) at 10uM” value does the source give for `COc1ccc(OC)c(/C=C2\Oc3cc(OCC(=O)N4CC(O)C[C@H]4C(=O)O)ccc3C2=O)c1` (stereo partly shown) here?
Answer: 4.97%

Question: `NC(=O)CSc1nnc(-c2cnccn2)n1Cc1ccco1` was tested. Which “hERG current change (%, negative = inhibition) at 10uM” value did it give?
Answer: 7.06%

Question: How did the “hERG current change (%, negative = inhibition) at 10uM” value turn out when `O=C(O)CSc1ncnc2sc(-c3ccccc3)cc12` was run?
Answer: 23.6%

Question: How did the “hERG current change (%, negative = inhibition) at 10uM” value turn out when `O=C(CNS(=O)(=O)c1ccc(Br)s1)N1CCCC1` was run?
Answer: 22%

Question: `COc1ccc(C2Nc3ccccc3C(=O)N2c2ccccc2)cc1CN1CCOCC1` (stereo not shown) was tested. Which “hERG current change (%, negative = inhibition) at 10uM” value did it give?
Answer: -26.7%

Question: For `CCOC(=O)C1C(=O)Nc2nc(C)nn2C1c1ccccc1` (stereo not shown), which “hERG current change (%, negative = inhibition) at 10uM” value is on record?
Answer: 14.4%

Question: Which “hERG current change (%, negative = inhibition) at 10uM” value does the source give for `Cc1ccccc1N1CCN(C2CCCN(C(=O)CN3CCCC3=O)C2)CC1` (stereo not shown) here?
Answer: 5.78%

Question: `CC(OCC(O)CNCC1COc2ccccc2O1)c1ccc(Cl)cc1` (stereo not shown) was tested. Which “hERG current change (%, negative = inhibition) at 10uM” value did it give?
Answer: -22.7%

Question: With `O=C(Nc1nc2n(n1)C(c1ccc(Cl)cc1)CC(c1ccc(Cl)cc1)N2)c1ccco1` (stereo not shown) as the molecule, how does the “hERG current change (%, negative = inhibition) at 10uM” value read?
Answer: -38.3%

Question: `CN(C)C1=NC[C@H](Cc2ccccc2)N1CC1CCCC1` was tested. Which “hERG current change (%, negative = inhibition) at 10uM” value did it give?
Answer: -16.9%

Question: For `COc1cccc(N2C(=O)CN(Cc3ccc(OC)c(OC)c3)C2=S)c1`, which “hERG current change (%, negative = inhibition) at 10uM” value is on record?
Answer: 17%

Question: `COc1ccc(CC(=O)N2CCN=C2SCc2ccc([N+](=O)[O-])cc2)cc1` was tested. Which “hERG current change (%, negative = inhibition) at 10uM” value did it give?
Answer: -52.2%

Question: For `CCc1cccc2c1Sc1ccccc1CC2N1CCNCC1.CS(=O)(=O)O` (stereo not shown), which “hERG current change (%, negative = inhibition) at 10uM” value is on record?
Answer: -31.1%

Question: With `N=c1c(C(=O)NCc2ccco2)cc2c(=O)n3ccccc3nc2n1Cc1ccc(Cl)cc1` as the molecule, how does the “hERG current change (%, negative = inhibition) at 10uM” value read?
Answer: -77.1%

Reference: paper PMC4336329 (PLoS ONE, 2015)
